Screening results from PubChem BioAssay.
Most compounds without a hit are left out; they make up all but 1.7% or so of the library.
ALOX12 inh – ALOX12 (human) lipoxygenase inhibition. P18054. purified 12hLO, xylenol orange hydroperoxide absorbance. Potency, µM (top dose mostly 108 µM), for inactives: at the top dose activity change, negative = inhibition, hits mostly inhibitors. hit rate 1.1% among 580,000. AID 1671190; also: % is scaled to controls: 0 for no effect and ±100 for the full control effect
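Hydroperoxide product was detected by ferrous iron/xylenol orange as the 573 to 405 nm absorbance ratio. Arachidonic acid at 40 uM (final) was turned over for 30 min at room temperature by 150 nM human 12hLO, pH 7.0 Hepes buffer, after 15 min compound preincubation.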
TrxR1 substrate – is turned over as a substrate by rat TrxR1; purified TrxR1 substrate turnover, NADPH consumption readout; Potency, µM (highest dose often 114 µM), without a hit: top-dose activity change, negative = substrate turnover; hit rate 0.01% among 390,000; AID 588456; also: % is scaled to controls: 0 for no effect and ±100 for the full control effect; nearly all actives have a fitted effect of over 50% in size
Target sequence (O89049 whole entry, looked up): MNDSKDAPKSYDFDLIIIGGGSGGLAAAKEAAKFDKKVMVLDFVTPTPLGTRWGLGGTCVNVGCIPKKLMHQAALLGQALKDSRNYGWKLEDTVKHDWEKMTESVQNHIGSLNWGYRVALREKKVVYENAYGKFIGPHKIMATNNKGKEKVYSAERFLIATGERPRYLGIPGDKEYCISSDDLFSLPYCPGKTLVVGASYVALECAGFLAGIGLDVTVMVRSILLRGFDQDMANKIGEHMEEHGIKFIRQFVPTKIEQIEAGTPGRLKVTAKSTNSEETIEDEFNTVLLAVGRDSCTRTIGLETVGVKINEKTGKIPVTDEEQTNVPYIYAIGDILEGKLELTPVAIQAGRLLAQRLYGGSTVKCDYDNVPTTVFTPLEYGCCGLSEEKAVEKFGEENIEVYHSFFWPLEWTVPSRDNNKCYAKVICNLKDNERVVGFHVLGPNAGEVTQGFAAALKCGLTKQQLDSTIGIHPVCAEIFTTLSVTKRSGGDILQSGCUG
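Rat TrxR1, dispensed at 90 nM, was prereduced with 400 uM NADPH (final) for 5 min at ~22 deg C, then incubated with compound 15 min before 400 uM selenite. A first-read NADPH fluorescence drop versus no-compound background flagged substrates.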
Apoferritin bind – binds horse apoferritin like a general anesthetic | AID 485281 | P02791 | apoferritin/1-aminoanthracene competitive binding, fluorescence | hit rate 0.074% among 350,000 | Potency, µM (titrated, usually from 77.5 µM), without a hit: at the top dose activity change, negative = displacement, most hits filed as inhibitors; also: % is scaled to controls: 0 for no effect and ±100 for the full control effect; nearly all actives have a fitted effect of over 20% in size
Target sequence (P02791 2-175 limits assumed): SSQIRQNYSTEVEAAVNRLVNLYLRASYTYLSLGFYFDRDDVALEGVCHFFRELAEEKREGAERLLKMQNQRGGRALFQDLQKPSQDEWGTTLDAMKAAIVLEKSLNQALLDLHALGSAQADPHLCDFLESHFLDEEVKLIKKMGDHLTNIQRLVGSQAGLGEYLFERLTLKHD
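Horse-spleen apoferritin (10 uM) was mixed with 50% saturated 1-aminoanthracene in PBS, exposed to compounds for 10 min at room temperature, and read for fluorescence (ex 380 nm, em 535 nm). Competitive displacement was fitted with a four-parameter Hill equation.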
rTrxR1 inhibitor – inhibitors of rat thioredoxin reductase 1; O89049; recombinant rTrxR1, NADPH fluorescence consumption, selenite substrate; Potency, µM (series often up to 114 µM), inactives show top-dose activity change, negative = inhibition, actives largely listed as inhibitors; hit rate 1% among 390,000; AID 588453; also: % is scaled to controls: 0 for no effect and ±100 for the full control effect; nearly all actives have a fitted effect of over 65% in size
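Rat TrxR1 (90 nM in the dispensed reagent) was pre-reduced with 400 uM NADPH for 5 min at room temperature, then incubated with compound for 15 min. After 400 uM selenite was added, NADPH fluorescence (Ex 340/Em 450 nm) was followed for 8 min.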
GRP78 ERSR act – inducers of ER stress response in human glioma cells; AID 602332; Potency, µM, without a hit: top-dose activation, most hits filed as activators; U87-MG GRP78 promoter luciferase reporter, 16 h; hit rate 0.02% among 420,000; also: series mostly up to about 76 µM; % of control where 0% means no effect; nearly all actives have a fitted effect of over 35% in size
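ERSR induction read as luciferase luminescence (Bright-Glo, 10 min at room temperature) in stably transfected human U87-MG glioma cells exposed to compounds for 16 h, using GRP78 as sensor.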
mIDH1 inhibitor – inhibitors of human mutant IDH1 R132H. hit rate 0.093% among 390,000. Potency, µM (top dose mostly 76.6 µM), without a hit: at the top dose activity change, negative = inhibition, actives largely listed as inhibitors. IDH1-R132H enzyme, NADPH consumption, diaphorase/resazurin fluorescence. O75874; also: % is scaled to controls: 0 for no effect and ±100 for the full control effect; nearly all actives have a fitted effect of over 65% in size
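IDH1-R132H (0.5 ug/mL) preincubated 30 min with compound, then NADPH (0.016 mM) and alpha-KG (2 mM) added; 80 min at RT, pH 7.5. Remaining NADPH coupled via diaphorase/resazurin to fluorescence (540/590 nm); concentration-response curves normalized to no-enzyme control.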
Starred values were filed as active, the others as inactive; [ ] = dose if it differs, or a comment. Calls follow the shape of the dose curve; as a rule, active = well fitted curve in the direction sought with a large enough effect; inconclusive = small, poorly fitted or top-dose-only effect, or another doubt; inactive = no such curve, though single readings can be large; an effect the other way counts as inactive or inconclusive. Potency is read from the fitted curve at half-maximal effect.

Screening CCOC(=O)CSc1nc2c(sc(=S)n2-c2ccc(CC)cc2)c(=O)[nH]1 returned ALOX12 inh inconclusive, TrxR1 substrate -6%, Apoferritin bind -6%, rTrxR1 inhibitor 8%, GRP78 ERSR act 40µM* and mIDH1 inhibitor 0%.
For O=C(NCCc1cccs1)C1CC2CCCC(C1)C21SCCS1 (centres undefined) the results were ALOX12 inh -52%.
CCOc1cc(C(c2c(C)[nH]c3ccccc23)c2c(C)[nH]c3ccccc23)ccc1O was read as ALOX12 inh 7.9µM*.
Screening CCC(=O)Nc1ccc(NC(=O)c2cn(C)c3ccccc23)cc1 returned ALOX12 inh -65%.
Cc1ccc(/C=C/C(=O)N2CCN(Cc3ccccc3)CC2)o1 was read as ALOX12 inh -20%, TrxR1 substrate -9%, Apoferritin bind -7%, rTrxR1 inhibitor 45µM*, GRP78 ERSR act 1% and mIDH1 inhibitor 0%.
O=C1NC[C@@H](CCCCN2C[C@H](Cc3ccc(O)cc3)N(CC3CCCCC3)C(=O)C2=O)N(CC2CCCCC2)C1=O was read as ALOX12 inh 22µM*.
`CC(=O)c1ccc(-n2c(CCC(=O)O)ccc2-c2ccccc2)cc1` gave ALOX12 inh 0%, TrxR1 substrate 3%, Apoferritin bind -2%, rTrxR1 inhibitor inconclusive, GRP78 ERSR act -2% and mIDH1 inhibitor -3%.
`Cc1ccc(/C=C2/C(=O)ON=C2c2ccccc2)o1` gave ALOX12 inh 10µM*, TrxR1 substrate -6%, Apoferritin bind 8%, rTrxR1 inhibitor 4µM*, GRP78 ERSR act -4% and mIDH1 inhibitor -31%.
For CCC(Sc1nc2n[nH]c(C)c2c(=N)n1-c1ccc(Br)cc1)C(=O)N(CC)CC (centres undefined) the results were ALOX12 inh -22%, TrxR1 substrate -3%[57.1 µM], Apoferritin bind 58%, rTrxR1 inhibitor 10%[57.1 µM], GRP78 ERSR act 10% and mIDH1 inhibitor inconclusive.
Screening NC(=O)c1cccnc1N1CCC(n2cc(-c3ccccc3Cl)nn2)CC1 returned ALOX12 inh 9%.
For O=c1c(C(c2ccc(Br)cc2)c2c(O)nc3n(c2=O)CCS3)c(O)nc2n1CCS2 the results were ALOX12 inh inconclusive, TrxR1 substrate 4%, Apoferritin bind 3%, rTrxR1 inhibitor 1.6µM*, GRP78 ERSR act -2% and mIDH1 inhibitor -1%.
O=c1c(O[C@@H]2O[C@H](CO)[C@H](O)[C@H](O)[C@H]2O)c(-c2ccc(O)c(O)c2)oc2cc(O)cc(O)c12 was read as Apoferritin bind -23%.
`COCCN1Cc2cc3cc(C)ccc3nc2SC1=Nc1cccc(OC)c1` gave ALOX12 inh inconclusive, TrxR1 substrate -3%, Apoferritin bind -4%, rTrxR1 inhibitor -21%, GRP78 ERSR act 0% and mIDH1 inhibitor 6%.
Screening C#CCN(C)C(=O)[C@@H](C)C1CC[C@@]2(C)Cc3sc(NC(=O)C4CC4)nc3[C@@H](C)[C@@H]2[C@H]1O (some centres undefined) returned ALOX12 inh 112µM*.
`COc1ccc(C(=O)N2CCCC(Cc3ncc(C)n3Cc3ccccc3)C2)c(OC)c1` (centres undefined) gave ALOX12 inh 32%.
For Fc1ccccc1-n1c(C23CC4CC(CC(C4)C2)C3)n[nH]c1=S the results were ALOX12 inh 14µM*.
C/C(=N\NC(=S)NCc1ccccc1)c1ccc2c(c1)OCCO2 was read as ALOX12 inh 35µM*, TrxR1 substrate -16%, Apoferritin bind -5%, rTrxR1 inhibitor -24%, GRP78 ERSR act 3% and mIDH1 inhibitor -3%.
For Cc1ccn2c(-c3n[nH]c(=S)n3Cc3ccccc3)c(C)nc2c1 the results were ALOX12 inh 8.9µM*, TrxR1 substrate -5%, Apoferritin bind 1%, rTrxR1 inhibitor inconclusive, GRP78 ERSR act -5% and mIDH1 inhibitor -2%.
For Cc1ccc(Cl)cc1N1CCN(C(=O)CN(c2ccc(F)cc2)S(=O)(=O)N(C)C)CC1 the results were ALOX12 inh 3%.
For O=C(NC(=S)Nc1ccc2c(c1)OCCO2)c1cccc2ccccc12 the results were ALOX12 inh 16µM*, TrxR1 substrate -7%, Apoferritin bind 5%, rTrxR1 inhibitor inconclusive, GRP78 ERSR act 3% and mIDH1 inhibitor 7%.
Cc1ccc2c(c1)N(CC(=O)NCCC1=CCCCC1)C(=O)c1cccnc1O2 was read as ALOX12 inh 20µM*, TrxR1 substrate -5%, Apoferritin bind -20%, rTrxR1 inhibitor 8%[57.1 µM], GRP78 ERSR act -1% and mIDH1 inhibitor -4%.
`CCOc1ccc(C(=O)NCC2CCCO2)cc1Cl` (centres undefined) gave ALOX12 inh 22%.
CNCc1cccc(OC(F)(F)F)c1 was read as ALOX12 inh -3%[12.5 µM].
Screening O=C(CSc1nnc(-c2ccco2)o1)c1ccccc1 returned ALOX12 inh -9%, TrxR1 substrate 5%, Apoferritin bind inconclusive, rTrxR1 inhibitor inconclusive, GRP78 ERSR act 10% and mIDH1 inhibitor 4%.
Screening COc1cc(C(=O)N[C@H](C)c2onc(-c3ccccc3)c2C(=O)O)cc(OC)c1OC returned ALOX12 inh 3%[176 µM].
For Cc1c(C(C)(C)C)sc(=N)n1C the results were ALOX12 inh 45µM*.
Cc1ccc(-c2csc3nc4ccc(C(=O)NCCO)cc4c(=O)n23)cc1 was read as ALOX12 inh -1%, TrxR1 substrate 51%, Apoferritin bind 121%, rTrxR1 inhibitor -16%, GRP78 ERSR act -2% and mIDH1 inhibitor -1%[38.3 µM].
`N#C/C(C(=O)CCl)=C(/c1ccc(F)cc1)N1CCOCC1` gave ALOX12 inh 22µM*.
`COc1ccc(NC(=O)CC2Sc3ncnn3C2=O)cc1` (centres undefined) gave ALOX12 inh 338%, TrxR1 substrate 11%[57.1 µM], Apoferritin bind -11%, rTrxR1 inhibitor 1.6µM*, GRP78 ERSR act -2% and mIDH1 inhibitor -4%.
Screening COc1ccc(-c2nnc(C[C@@H]3C[C@@H](C(C)C)[C@H](CN(C)CCC#N)C=C3C)o2)cc1 returned ALOX12 inh -7%[176 µM].
